Source: PubChem BioAssay (Tox21)
Several values for one entry are separate records, joined by “and”; a condition that tells them apart may be missing. Equal entries are not always repeated. Results filed as inconclusive are left out. A number with no mark means an inactive call. Activity calls are given as the source filed them. Calls follow the shape of the dose curve; as a rule, active = well fitted cell-killing curve with a large enough effect in the repeat runs; inconclusive = weak or mixed curves, or effect the other way; inactive = flat fitted curve, though single readings scatter.

Experiment: qHTS RealTime-Glo MT Cell Viability Assay in HEK293 cells - 24 hour (AID 1224886); also: nearly all actives have a fitted effect of over 50% in size; as to activity change, negative = cytotoxicity: top concentration of the series differs between compounds
Conditions: RealTime-Glo luminescence; series mostly up to 76.8 µM
Source text: National Center for Advancing Translational Sciences [NCATS]
NIH Chemical Genomics Center [NCGC]
U.S. Environmental Protection Agency [EPA]
National Institutes of Environmental Health Sciences [NIEHS]
National Toxicology Program [NTP]
U.S. Food and Drug Administration [FDA]
Measure of cell viability is critical in the cell-base assay. Analysis of cell viability is necessary for the characterization of cell responses to cytotoxic drugs and environmental stress. A RealTime-Glo MT Cell Viability Assay to monitor cell viability in real time of continues cell culture during 40 hours of compound treatment was used to screen Tox21 10K library compounds in Hek293 cells. The RealTime-Glo MT Cell Viability Assay is a nonlytic, homogeneous, bioluminescent method to measure cell viability in real time using a simple, plate-based method. The assay involves adding NanoLuc luciferase and a cell-permeant prosubstrate to cells in culture. Viable cells reduce the proprietary prosubstrate to generate a substrate for NanoLuc luciferase. This substrate diffuses from cells into the surrounding culture medium, where it is rapidly used by the NanoLuc Enzyme to produce a luminescent signal. The signal correlates with the number of viable cells, making the assay well suited for cytotoxicity studies.
Tox21 Assay Protocol Summary:
The mixture of Hek293 cell suspension and reagents were dispensed at 600cells/6 ul/well in 1536-well tissue culture treated black solid bottom plates using a Multidrop dispenser. After the assay plates were incubated at a 37 C/5% CO2 incubator for 5 hours, 23 nL of compounds dissolved in DMSO, positive and negative controls was transferred to the assay plate by a pintool work station. The plates were incubated at 37 C for 40 hours. The luminescence intensity were measured at 0h, 8h, 16h, 24h, 32h and 40h time points using ViewLux plate reader during compound treatment.
% is scaled to controls: 0 for no effect and ±100 for the full control effect; potency is read from the fitted curve at half-maximal effect.

SMILES	Potency	activity change, negative = cytotoxicity
O=C(c1ccc(F)cc1)C1CCN(CCn2c(=O)[nH]c3ccccc3c2=O)CC1	9.52 µM (active)	
CSc1ccc(C(=O)c2[nH]c(=O)[nH]c2C)cc1	inactive	
COc1cc(-c2nc(NC(=O)c3cc4cc(C)cc(C)c4n3CC(=O)O)sc2CCC2CCCCC2)c(OC)cc1Cl	40 µM (active)	
O=CC=C(c1ccccc1)c1ccccc1	17.5 µM (active)	
CN(C)c1ccc(SC#N)cc1	inactive	
N=C1N=C(N)c2ccccc21	24.5 µM (active)	
CCCCCCCCn1sc(Cl)c(Cl)c1=O	3.89 µM (active)	
O=[N+]([O-])c1cc(Cl)c(Cl)c(Cl)c1Cl	inactive	
CC(=O)OCC(C)OC(C)=O (stereo not given)	inactive	
O=C(OC[C@H]1O[C@@H](OC(=O)c2cc(O)c(O)c(OC(=O)c3cc(O)c(O)c(O)c3)c2)[C@H](OC(=O)c2cc(O)c(O)c(OC(=O)c3cc(O)c(O)c(O)c3)c2)[C@@H](OC(=O)c2cc(O)c(O)c(OC(=O)c3cc(O)c(O)c(O)c3)c2)[C@@H]1OC(=O)c1cc(O)c(O)c(OC(=O)c2cc(O)c(O)c(O)c2)c1)c1cc(O)c(O)c(OC(=O)c2cc(O)c(O)c(O)c2)c1		-14.1% [at 15.8 µM]
O=C(c1ccc(O)cc1O)c1ccc(O)cc1O	inactive	
NC(=O)NS(=O)(=O)c1ccc(N)cc1	inactive	
Oc1ccc2cc(SSc3ccc4cc(O)ccc4c3)ccc2c1	49 µM (active)	
CC(C)(C)CC(C)(C)c1ccc(O)c(Cc2ccc(Cl)cc2Cl)c1	23.9 µM (active)	
COc1cc(-c2ccc(N=C=O)c(OC)c2)ccc1N=C=O	inactive	
CNC(=O)c1ccccc1	inactive	
O=C1CCCCCN1SSN1CCCCCC1=O	inactive	
C[n+]1cc2c3c(ccc2c2ccc4cc5c(cc4c21)OCO5)OCO3	0.585 µM (active)	
O=c1[nH]cnc2nc[nH]c12	inactive	
CCCCCCCCOC(=O)c1ccc(O)cc1	24.5 µM (active)	

SMILES	Potency	activity change, negative = cytotoxicity
Cc1cc(N)c(S(=O)(=O)O)cc1Cl	inactive	
CSc1ccc(/C=C2/C(C)=C(CC(=O)O)c3cc(F)ccc32)cc1	inactive	
CCN(CC)CCCC(C)Nc1c2ccc(Cl)cc2nc2ccc(OC)cc12 (stereo not given)	4.25 µM (active)	
O=c1[nH]sc2ccccc12	38.9 µM (active)	
COc1c(C)c2c(c(O)c1C/C=C(\C)CCC(=O)O)C(=O)OC2	inactive	
Oc1ccc(C2(c3ccc(O)cc3)CC3CC2C2CCCC32)cc1 (stereo not given)	41.9 µM (active)	
C/C=C(\C)C(=O)OCc1ccccc1	inactive	
C=CC(=O)OCCn1c(=O)n(CCOC(=O)C=C)c(=O)n(CCOC(=O)C=C)c1=O	11 µM (active)	
O=C(Oc1ccccc1)c1ccccc1C(=O)Oc1ccccc1	inactive	
CCCCN(CCCC)C(=O)N(CCCC)CCCC	inactive	
CC(C)n1nc(-c2cc3cc(O)ccc3[nH]2)c2c(N)ncnc21	0.301 µM (active)	
COC(=O)C1=C(C)NC(C)=C(C(=O)OCC(C)C)C1c1ccccc1[N+](=O)[O-] (stereo not given)	24.5 µM (active)	
C[C@H]1[C@H]2CC[C@H]3[C@@H]4CC=C5C[C@@H](N(C)C)CC[C@]5(C)[C@H]4CC[C@]23CN1C	inactive	
Oc1cc2ccccc2c2ccccc12	9.77 µM (active)	
O=C(Oc1cccc2cccnc12)c1ccccc1	inactive	
CCOc1nc2cccc(C(=O)OC(C)OC(=O)OC3CCCCC3)c2n1Cc1ccc(-c2ccccc2-c2nn[nH]n2)cc1 (stereo not given)	9.76 µM (active)	
C=CC(=O)OCC(CO)(COC(=O)C=C)COC(=O)C=C	4.91 µM (active)	
CC(=O)N1CCN(c2ccc(OC[C@H]3CO[C@](Cn4ccnc4)(c4ccc(Cl)cc4Cl)O3)cc2)CC1	21.9 µM (active)	
CCCCCCOC(=O)c1ccc(O)cc1	43.7 µM (active) and 24.5 µM (active)	
CS(=O)(=O)CCNCc1ccc(-c2ccc3ncnc(Nc4ccc(OCc5cccc(F)c5)c(Cl)c4)c3c2)o1	21.3 µM (active)	
